High-throughput results (PubChem)
Wnt act: Wnt/beta-catenin pathway activators, primary screen, cell-based, plate reader, single point; Wnt/beta-catenin reporter cell assay, activator; actives 1.2% (n = 300,000); activation, % at 9.35 µM; in the data active means activation above about 30%, passing the limit was not always enough; inconclusive means no clear call, values can overlap the other calls
TRPM1 prom inh: inhibitors of MITF-dependent TRPM1 promoter reporter, primary screen, cell-based, SK-MEL-5, single point, luciferase | SK-MEL-5 TRPM1 promoter luciferase, 24 h | inhibition, % at 12.5 µM | actives 0.83% (n = 330,000) | AID 488899, 2010;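 active means mean inhibition across replicates of 60% or more, whatever share of single replicates reaches that level; inconclusive means some that reach 60%, reason not given; inactive means mean inhibition across replicates below 60%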
MITF act: activators of MITF-driven TRPM1 promoter reporter, primary screen, cell-based, SK-MEL-5, luciferase, single point. activation, % at 12.5 µM. SK-MEL-5 TRPM1-promoter luciferase, 24 h; % of positive control, neutral wells = 0. actives 0.75% (n = 300,000). AID 588334, 2011;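 active means mean activation of at least 80% with every replicate also reaching 80%; inconclusive means mean reaches 80% but some replicate falls short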
PfHsp90 set2: growth inhibition of PfHsp90-expressing yeast, primary screen, antimalarial PfHsp90 inhibitor project, S. cerevisiae, BacTiter-Glo luminescence, single point, set 2 | BacTiter-Glo ATP, 48 h; yeast lacking PDR1 and PDR3 efflux regulators | inhibition, % at 9.4 µM | actives 0.32% (n = 310,000);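 active means every replicate shows inhibition above about 80%, whatever the replicate mean, limit read from the data; inconclusive means mean inhibition reaches the set limit but some replicate falls short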
NSD2 inh: NSD2 histone methyltransferase inhibitors, primary screen, biochemical, AlphaScreen, single concentration, set 2; NSD2 peptide methylation, 120 min; inhibition, % at 12.5 µM; actives 0.54% (n = 310,000); Histone-lysine N-methyltransferase NSD2 (Homo sapiens), O96028; in the data active means inhibition above about 50%
Target sequence (O96028 whole entry, looked up): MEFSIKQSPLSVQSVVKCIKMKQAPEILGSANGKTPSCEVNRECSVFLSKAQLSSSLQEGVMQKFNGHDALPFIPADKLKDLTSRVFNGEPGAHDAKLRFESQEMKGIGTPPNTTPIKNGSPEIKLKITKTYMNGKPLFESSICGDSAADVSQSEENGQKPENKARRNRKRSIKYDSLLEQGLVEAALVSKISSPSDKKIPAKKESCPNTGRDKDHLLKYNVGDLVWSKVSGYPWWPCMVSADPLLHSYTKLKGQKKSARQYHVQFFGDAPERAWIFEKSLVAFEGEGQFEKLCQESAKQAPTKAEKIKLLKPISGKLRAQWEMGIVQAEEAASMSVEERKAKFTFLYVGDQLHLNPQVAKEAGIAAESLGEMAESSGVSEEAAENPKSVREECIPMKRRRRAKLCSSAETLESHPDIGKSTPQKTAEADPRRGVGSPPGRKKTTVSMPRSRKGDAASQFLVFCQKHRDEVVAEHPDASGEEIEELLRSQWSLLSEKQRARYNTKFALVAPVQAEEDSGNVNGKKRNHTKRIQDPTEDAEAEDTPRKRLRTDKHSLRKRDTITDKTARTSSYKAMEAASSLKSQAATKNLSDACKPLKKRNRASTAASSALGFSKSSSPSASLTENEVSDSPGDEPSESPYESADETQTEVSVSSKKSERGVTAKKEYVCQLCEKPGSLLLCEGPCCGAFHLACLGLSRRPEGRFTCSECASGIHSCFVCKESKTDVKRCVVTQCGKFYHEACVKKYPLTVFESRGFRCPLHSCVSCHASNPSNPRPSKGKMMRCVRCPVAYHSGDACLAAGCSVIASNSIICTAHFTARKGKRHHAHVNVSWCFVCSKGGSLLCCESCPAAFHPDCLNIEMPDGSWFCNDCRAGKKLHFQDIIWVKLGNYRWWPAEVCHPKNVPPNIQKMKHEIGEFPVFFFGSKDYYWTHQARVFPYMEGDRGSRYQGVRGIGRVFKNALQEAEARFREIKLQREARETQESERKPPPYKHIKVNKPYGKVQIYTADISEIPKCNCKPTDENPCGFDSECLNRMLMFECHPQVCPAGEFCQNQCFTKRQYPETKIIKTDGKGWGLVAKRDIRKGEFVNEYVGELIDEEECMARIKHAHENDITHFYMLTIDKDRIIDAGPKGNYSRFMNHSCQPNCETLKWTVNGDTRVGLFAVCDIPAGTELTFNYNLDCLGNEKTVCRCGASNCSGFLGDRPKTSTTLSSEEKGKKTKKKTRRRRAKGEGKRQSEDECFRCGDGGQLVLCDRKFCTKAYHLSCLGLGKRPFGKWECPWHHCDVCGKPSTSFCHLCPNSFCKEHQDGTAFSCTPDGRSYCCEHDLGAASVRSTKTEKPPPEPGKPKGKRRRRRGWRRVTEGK
Glyco luc inh: increase of ERlucT glycosylation luciferase signal, primary screen, N-linked glycosylation inhibitor project, D54 ERlucT cells, luminescence, set 2; actives 0.23% (n = 360,000); reporter increase, % at 12.5 µM; AID 588692, 2011; D54 ERlucT glycosylation luciferase reporter, 24 h; percent of 100 nM tunicamycin response;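 active means mean luciferase reporter signal, scaled so untreated is 0 and the glycosylation-blocking control 100, at or above a set limit in every replicate; inconclusive means mean reaches the limit but not every replicate does; inactive means mean below the limit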;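 further: luciferase carries N-glycosylation sites so blocking glycosylation raises the light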
Large screens that a line does not name were inactive; ! = repeats disagree. Sampled rows, rich in hits. Any-hit rate of the full collection: about 2.9%.

CCN(CC)c1ccc2c(cc1=O)[C@@H](NC)CCc1cc(OC)c(OC)c(OC)c1-2	TRPM1 prom inh 66
O=C(Nc1ccc2nc3ccccc3nc2c1)c1ccc(Br)cc1	none (no result: Wnt act)
O=C(O)c1cccc2c1Cc1cc([N+](=O)[O-])ccc1-2	PfHsp90 set2 115
CCCCN(CC)C(=O)c1cc2cc3ccc(OC)cc3nc2o1	Wnt act 58
Cn1c(SCC(=O)Nc2ccc(S(=O)(=O)Nc3nccs3)cc2)nc2sc3c(c2c1=O)CCCC3	none (no result: Wnt act, TRPM1 prom inh, MITF act, PfHsp90 set2, Glyco luc inh)
COc1ccc(CNC(=O)Nc2ccccc2)cc1	none
Cc1ccc(NC(=O)c2ccc3nccnc3c2)c(C)c1	MITF act 99 (no result: NSD2 inh)
CC(=O)c1ccc(N=Nc2ccc(C)cc2)cc1	none
COC(=O)Nc1nnc(-c2ccccc2OC)s1	Wnt act 49
COc1ccc(CCNC(=O)C(=O)NCc2ccccn2)cc1	Wnt act 37.4 (no result: NSD2 inh)
COc1ccc(CNC(=O)COC(=O)c2c(NC(C)=O)sc(C)c2C)cc1OC	Wnt act 46.0 (no result: TRPM1 prom inh, MITF act, PfHsp90 set2)
O=c1c(Cl)c(N2CCCCC2)cnn1-c1nc2ccccc2[nH]1	TRPM1 prom inh 64 (no result: Wnt act, MITF act)
COC(=O)c1ccc(N2CCN(c3ccccc3)CC2)nc1	MITF act 100
CC1CCCN(CCCNS(=O)(=O)c2cc3c(cc2Br)CCN3C(=O)C2CC2)C1 (stereo unspecified)	none (no result: Wnt act, TRPM1 prom inh, MITF act, PfHsp90 set2, Glyco luc inh)
O=C(OCC12CC3CC(CC(C3)C1)C2)c1ccc(NCc2cc(O)ccc2O)cc1	none (no result: NSD2 inh)
O=C(NNc1nc2ccc(Cl)cc2s1)c1cc(-c2cccs2)nc2ccccc12	PfHsp90 set2 103 (no result: NSD2 inh)
COCCOC(=O)/C(=C/c1ccc(OC(=O)c2ccccc2)cc1)C(C)=O	PfHsp90 set2 108 (no result: Wnt act)
c1ccc(CSc2ccc(-c3ccc4c(c3)OCO4)nn2)cc1	Wnt act 35, MITF act 90
COc1ccc(C2Nc3ccc4ccccc4c3-c3c2c(=O)oc2ccccc32)cc1 (stereo unspecified)	Glyco luc inh 109 (no result: Wnt act)
COc1cc2c(cc1OC)[N+]([O-])=C(c1ccccc1)C2=O	none (no result: TRPM1 prom inh, MITF act, PfHsp90 set2, Glyco luc inh)
COc1ccc(N=C2Sc3ccccc3[C@@H]3C[C@H]4[C@H](CON4C)CN23)c(OC)c1	none (no result: TRPM1 prom inh, MITF act, PfHsp90 set2, NSD2 inh, Glyco luc inh)
CCOC(=O)/C(=C/c1ccc(OC(=O)c2ccncc2)cc1)C(C)=O	Wnt act 46
CN(C(=O)c1cc(-c2ccccc2)on1)C1CCCCC1	Wnt act 33.8, MITF act 174.2
C#CCNC(=O)C[C@@H]1C[C@@]2(C(=O)OC)CC(C)(C)CC=C2N(CCc2ccc(OC)c(OC)c2)C1=O	none (no result: TRPM1 prom inh, MITF act, PfHsp90 set2, Glyco luc inh)
CCCn1nnnc1NCc1c(F)cccc1Cl	none (no result: NSD2 inh)
O=C(CSc1nc2ccccc2nc1N1CCCCC1)N1CCN(C(c2ccccc2)c2ccc(Cl)cc2)CC1 (stereo unspecified)	none (no result: Wnt act, TRPM1 prom inh, MITF act, PfHsp90 set2, Glyco luc inh)
CN(C)c1ccc(/C=C/c2ccc3ccccc3n2)cc1	TRPM1 prom inh 72 (no result: Wnt act)
NC(=O)c1ccccc1OCC(=O)Nc1ccc2c(c1)CCC2	MITF act 93
Cc1ccc(C)c(OCC(=O)NCC(C)C)c1C	none
CC(=O)Nc1cccc(C(=O)/C=C/c2ccc(C)cc2)c1	none
O=C(O)c1cccc(N/N=C/c2ccc(OC(F)(F)F)cc2)c1	TRPM1 prom inh 74
O=C1CSc2ccc(C(=O)N3CCCC(C(=O)N4CCCC4)C3)cc2N1 (stereo unspecified)	none (no result: Wnt act, TRPM1 prom inh, MITF act, PfHsp90 set2, Glyco luc inh)
CCOC(=O)Nc1nnc(-c2ccccc2OC)s1	none (no result: Wnt act)
COc1cc2c(c(OC)c1OC)-c1ccc(N(C)CC(OC)OC)c(=O)cc1[C@@H](NC(C)=O)CC2	TRPM1 prom inh 73
NS(=O)(=O)c1cc(C(=O)Nc2ccc3c(c2)CCC3)ccc1Cl	MITF act 113.4
COc1cc(/C=N/O)ccc1OCc1ccccc1Cl	MITF act 96.0
Cc1ccc(/C=C/c2nc3ccccc3s2)s1	none (no result: Wnt act)
COc1cc(/C=C/c2cccc[n+]2C)ccc1OCC(=O)Nc1cccc(Cl)c1	none
